# Sampled rows, rich in hits. Any-hit rate of the full collection: about 1.3%.
# Pin1 inhibitor: blocks the human prolyl isomerase Pin1. Q13526. Pin1 FP peptide displacement, HiFluor488, 10 min. Potency, µM (doses to about 115 µM), for inactives: top-dose activity, negative = inhibition, actives largely listed as inhibitors. 390,000 tested, 0.009% active. AID 504891; active means well fitted inhibition curve with a large enough effect in the polarisation, with a control signal flat, not every such curve was filed as active; inconclusive means small, poorly fitted or top-dose-only effect, or effect the other way, or a change in a side signal; inactive means no such curve, though single readings can be large or run the other way; the % refers to the polarisation; further: potency means the concentration at half of the fitted maximal effect; on the % scale 0 is the no-effect control and ±100 the full control effect
# Target sequence (Q13526 whole entry, looked up): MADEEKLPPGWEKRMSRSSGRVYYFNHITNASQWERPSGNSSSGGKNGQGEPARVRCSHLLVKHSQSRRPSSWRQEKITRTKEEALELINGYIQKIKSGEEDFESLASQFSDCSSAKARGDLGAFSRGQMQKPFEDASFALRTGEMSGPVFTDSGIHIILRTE
# FEN1 inh-1: inhibitors of human flap endonuclease 1; Recombinant FEN1 flap cleavage, fluorescence, 15 min; Potency, µM (top dose mostly 114 µM), without a hit: top-dose activity change, negative = inhibition, most hits filed as inhibitors; 390,000 tested, 0.35% active; AID 588795; further: potency means the concentration at half of the fitted maximal effect; on the % scale 0 is the no-effect control and ±100 the full control effect; nearly all actives have a fitted effect of over 65% in size
# Target sequence (P39748 whole entry, looked up): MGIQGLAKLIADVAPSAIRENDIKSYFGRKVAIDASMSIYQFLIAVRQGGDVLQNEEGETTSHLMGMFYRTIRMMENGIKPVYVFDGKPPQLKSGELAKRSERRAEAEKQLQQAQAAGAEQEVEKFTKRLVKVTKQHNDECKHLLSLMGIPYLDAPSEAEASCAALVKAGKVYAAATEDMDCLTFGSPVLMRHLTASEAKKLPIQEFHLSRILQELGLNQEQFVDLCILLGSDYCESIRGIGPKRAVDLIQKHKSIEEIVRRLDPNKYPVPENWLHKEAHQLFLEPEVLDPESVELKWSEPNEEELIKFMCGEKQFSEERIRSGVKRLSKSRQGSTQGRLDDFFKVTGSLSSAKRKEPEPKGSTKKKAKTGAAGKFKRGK
#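 Nuclease activity of 10 nM FEN1 was measured after 15 min of room-temperature exposure to titrated compounds, by adding 50 nM flap substrate and reading plates at 0 and 15 min.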
# WRN helicase inh-1: inhibitors of human WRN helicase; Potency, µM (top dose mostly 114 µM), without a hit: at the top dose activity change, negative = inhibition, actives largely listed as inhibitors; WRN helicase unwinding, fluorescent forked duplex, kinetic; 360,000 tested, 0.46% active; Q14191; AID 651768; further: potency means the concentration at half of the fitted maximal effect; on the % scale 0 is the no-effect control and ±100 the full control effect; nearly all actives have a fitted effect of over 55% in size
#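 Fluorescence dequenching readout, ex 525 nm/em 598 nm, kinetic mode: forked duplex DNA (100 nM final) with adjacent fluorophore and quencher unwound by WRN (20 nM final) with 2 mM ATP. Compound preincubation 15 min, room temperature.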
# PI5P4Ka inh: PI5P4K alpha (human) kinase inhibition | AID 652105 | 330,000 tested, 1.2% active | PI5P4Kalpha enzyme, ADP-Glo luminescence, 60 min; hits give low values | max response, % | P48426; active means max response of -50% or lower; inconclusive means between -30% and -50%; inactive means -30% or higher; further: value at the top dose of about 77 µM; on the % scale 0 is the no-effect control and ±100 the full control effect
#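 ADP-Glo luminescence end-point read after a 60 min room-temperature kinase reaction of PI5P4Kalpha plus substrate, initiated with ATP at 5 microM final. Buffer: 0.038 M HEPES pH 7.4, EGTA, 0.1% CHAPS, 5% DMSO.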
# Glioma ERSR ind: induces the endoplasmic reticulum stress response in human glioma cells. 420,000 tested, 0.02% active. U87-MG GRP78 promoter luciferase reporter, 16 h. Potency, µM, for the others: at the top dose activation, most hits filed as activators; further: potency means the concentration at half of the fitted maximal effect; series mostly up to about 76 µM; % of control where 0% means no effect; nearly all actives have a fitted effect of over 35% in size
#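 ERSR induction read as luciferase luminescence (Bright-Glo, 10 min at room temperature) in stably transfected human U87-MG glioma cells exposed to compounds for 16 h, using GRP78 as sensor.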
# Tb PGK inh: inhibitors of T. brucei phosphoglycerate kinase. PGK/GAPDH coupled, Kinase-Glo luminescence, 60 min. Potency, µM (top dose mostly 57.5 µM), without a hit: top-dose activity change, negative = inhibition, hits mostly inhibitors. 380,000 tested, 0.043% active; further: potency means the concentration at half of the fitted maximal effect; on the % scale 0 is the no-effect control and ±100 the full control effect; nearly all actives have a fitted effect of over 60% in size
#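 Luminescent ATP detection (Kinase-Glo Plus) follows a 60-minute room-temperature incubation, with wells lacking PGK as controls. Buffer: 100 mM TEA (pH 7.6), 5 mM MgCl2, 0.01% Tween-20. Coupling enzyme GAPDH (100 nM final) supplies unstable 1,3-BPG in-well.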
# FEN1 inh-2: FEN1 inhibition, cherry-pick retest. FEN1 flap cleavage, TAMRA/BHQ2 fluorogenic DNA substrate. AID 720498. Potency, µM, usual class: inhibitors. shares compounds with FEN1 inh-1. 880 tested, 79% active; further: potency means the concentration at half of the fitted maximal effect; nearly all actives have a fitted effect of over 60% in size
# WRN helicase inh-2: confirmation of human WRN helicase inhibitors; WRN helicase DNA unwinding, fluorescence kinetic; Potency, µM (doses to about 57.1 µM), for the others: top-dose activity, negative = inhibition, hits mostly inhibitors; shares compounds with WRN helicase inh-1; 610 tested, 63% active; AID 720497; further: potency means the concentration at half of the fitted maximal effect; nearly all actives have a fitted effect of over 65% in size
# TO displacement: DNA binding via thiazole orange displacement | 610 tested, 10% active | shares compounds with WRN helicase inh-1 | AID 720499 | Potency, µM (doses to about 57.1 µM), for the others: top-dose activity change, negative = inhibition, most hits filed as inhibitors | thiazole orange DNA binding displacement, fluorescence;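 further: drop in dye fluorescence marks compound binding to DNA; potency means the concentration at half of the fitted maximal effect; on the % scale 0 is the no-effect control and ±100 the full control effect; nearly all actives have a fitted effect of over 60% in size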
# BLM helicase inh: blocks human BLM helicase in WRN counterscreen; shares compounds with WRN helicase inh-1; Recombinant BLM helicase DNA unwinding, red fluorescence; Potency, µM (doses to about 57.1 µM), inactives show at the top dose activity change, negative = inhibition, usual class: inhibitors; 610 tested, 60% active; AID 720503; further: potency means the concentration at half of the fitted maximal effect; nearly all actives have a fitted effect of over 60% in size
# The depositor's hits bear a star; i = inactive; ? = inconclusive; / = not tested or not shown; [ ] = another dose, or the depositor's remark. Unless noted, the call rests on the fitted dose curve; in most records, active means well fitted curve in the direction sought with a large enough effect; inconclusive means small, poorly fitted or top-dose-only effect, or another doubt; inactive means no such curve, though single readings can be large; an effect the other way counts as inactive or inconclusive.
SMILES,Pin1 inhibitor,FEN1 inh-1,WRN helicase inh-1,PI5P4Ka inh,Glioma ERSR ind,Tb PGK inh,FEN1 inh-2,WRN helicase inh-2,TO displacement,BLM helicase inh
O=C1c2cccc(NCCNCCO)c2C(=O)c2cccc(NCCNCCO)c21,-1%,4µM*,7.1µM*,-17,-10%,-8%,/,6.1µM*,1.2µM*,7.6µM*
O=C(/C=C/c1cccc2ccccc12)c1ccncc1,0%,-11%,?,4,-11%,i,/,-17%,-11%,-14%
COc1ccc(-c2csc(NC(=S)NC(=O)c3cccs3)n2)cc1OC,29%,-35%,?,-67*,-2%,-4%,/,?,?,?
CC1=NN(c2cccc(C(=O)O)c2)C(=O)/C1=C\C=C\c1ccco1,/,22µM*,4.7µM*,-80*,15%,4µM*,24*,1.5µM*,-21%,0.96µM*
CCN(C(=O)COC(=O)c1ccc([N+](=O)[O-])o1)C1CCCCC1,-8%,-16%,18%,-4,-3%,-6%,17*,/,/,/
CCCN(CCC)CCCNC(=O)c1cc2c(-c3ccc(OC)c(OC)c3)nn(C)c2s1,1%,28µM*,-6%[11.6 µM],-1,-6%,-4%,27*,19µM*,-30%,?
O=C(CSc1nc2ccsc2c(=O)n1CC1CCC(C(=O)O)CC1)c1ccc(Cl)cc1 (stereo not given),-13%,?,?,11,-4%,?,/,24µM*,10%,15µM*
O=C(CS)Nc1ccccc1,/,/,/,/,2%,/,/,/,/,/
O=C(O)c1ccccc1NS(=O)(=O)c1ccc(NN=Cc2ccccc2F)c([N+](=O)[O-])c1,/,?,79µM*,?,-3%,?,76*,24µM*,?,22µM*
CC(C)c1ccc(S(=O)(=O)Nc2ccc(O)c(Sc3ncn[nH]3)c2)cc1,-2%,9%,2%,-7,-3%,-3%,/,/,/,/
Cc1ccc(CNc2nc(CN3CCNC(=O)C3)nc3ccccc23)o1,/,/,/,/,2%,/,/,/,/,/
Cc1cc2c(s1)c1cnn(Cc3cccc4cccnc34)c(=O)c1n2C,3%,/,/,/,/,/,/,/,/,/
CSc1ccc(/C=N/Nc2cccc(C(=O)O)c2)cc1,19µM*,22µM*,11µM*,-99*,-17%,?,43*,4.8µM*,?,3µM*
Cc1cc2nc(N3CCC(NC(C)c4nc(-c5ccccn5)no4)CC3)nc(C)c2cc1C (stereo not given),/,/,/,/,6%,/,/,/,/,/
Cc1ccc2nc(CCl)[n+]([O-])c(-c3ccccc3)c2c1,1%,5%,79µM*,?,-2%,0%,/,-1%,-2%,-11%
Cc1cc(N=Nc2c(O)c3ccccc3[nH]c2=O)ccc1N=Nc1ccc(C(=O)N(C)C)cc1,-7%,7%,1%,-20,20%,i,/,/,/,/
Cc1cc(C)c(S(=O)(=O)/N=C2\C=C(Nc3ccc(C(=O)O)cc3)C(=O)c3ccccc32)c(C)c1,?,?,89µM*,-79*,-18%,-24%,/,22µM*,?,15µM*
O=S(=O)(O)c1ccc(O)c2cc(Nc3ccccc3)ccc12,8.5µM*,7.9µM*,0.95µM*,-105*,-2%,5µM*,8.5*,0.43µM*,9.6µM*,0.061µM*
CCN(CC)CCNC(=O)c1cc2c(-c3cccc(OC)c3)nn(C)c2s1,?,?,52%,-4,-7%,-14%,38*,/,/,/
Nc1ccc2c(c1)C(=O)C(=O)c1ccccc1-2,?,?,35µM*,-27,-15%,?,/,19µM*,?,3.4µM*
CC1=Nc2ccccc2/C1=C\c1nc(-c2ccc(F)cc2)oc1O,?,71µM*,?,/,-2%,4%,24*,19µM*,106%,19µM*
COc1cc(/C=C(\C#N)c2nc3ccc(C)cc3[nH]2)cc([N+](=O)[O-])c1O,/,50µM*,?,-88*,?,-16%,?,22µM*,11µM*,12µM*
C/C(=N\Nc1ccc([N+](=O)[O-])cc1[N+](=O)[O-])c1cccnc1,-5%,8%,1%,-2,-5%,-1%,/,/,/,/
Cc1cc(=O)c2c(o1)C(=O)c1occc1C2=O,/,50µM*,25µM*,?,-12%,?,?,24µM*,-24%,?
Cc1sc2c3ccsc3ccc2[n+]1C,2%,1%,?,-29,-9%,6%,/,-4%,-5%,?
SMILES,Pin1 inhibitor,FEN1 inh-1,WRN helicase inh-1,PI5P4Ka inh,Glioma ERSR ind,Tb PGK inh,FEN1 inh-2,WRN helicase inh-2,TO displacement,BLM helicase inh
Cc1c(C(=O)N(C)C2CCOC2)sc2ncnc(NCc3ccc4c(c3)OCO4)c12 (stereo not given),/,/,/,/,-3%,/,/,/,/,/
O=C(O)c1ccc(N2C(=O)CSC2=S)cc1,14%,-3%,3%[11.6 µM],-6,-10%,-13%,?,/,/,/
CC1(C(=O)O)CCC2(C)CCC3(C)C(=CC(=O)[C@@H]4C5(C)CC[C@H](O[C@H]6O[C@H](C(=O)O)C(O)C(O)[C@H]6O[C@@H]6O[C@H](C(=O)O)C(O)C(O)C6O)C(C)(C)[C@@H]5CCC43C)[C@@H]2C1 (stereo not given in full),/,/,/,/,0%,/,/,/,/,/
O=C1CCc2cc(S(=O)(=O)Nc3ccc4c(c3)CCC4)ccc2N1,2%,/,/,/,/,/,/,/,/,/
COc1cc2c(NC3CCN(C)CC3)nc(N3CCCN(C)CC3)nc2cc1OCCN(C)CCN(C)C,/,?,/,/,-4%,/,/,/,/,/
COc1ccc(CNc2ccc3cn[nH]c3c2)c(OC)c1OC,-5%,5%,-5%,/,5%,-5%,/,/,/,/
CS(=O)(=O)c1ccc2c(c1)sc1nc(=O)c(/C=C3/C=CC(=O)C(O)=C3)c(N)n12,?,13µM*,28µM*,-80*,?,13µM*,38*,1.9µM*,31%,3µM*
COc1ccc(OC)c(NC(=O)COC(=O)CCc2nc3ccccc3c(=O)[nH]2)c1,11%,6%,?,-6,-5%,-5%,/,?,-13%,?

# Compound activity as filed in PubChem BioAssay.
